# Measured values as given in PubChem BioAssay (NCATS).
# Where “and” joins values, the source holds several entries; their conditions need not be identical. Equal values may be shown once. Unmarked numbers belong to inactive results. Results filed as inconclusive are left out. Where a call stands in place of a potency, no number is given. Calls of active or inactive are those of the source. Calls follow the shape of the dose curve; as a rule, active = well fitted curve in the direction sought with a large enough effect; inconclusive = small, poorly fitted or top-dose-only effect, or another doubt; inactive = no such curve, though single readings can be large; an effect the other way counts as inactive or inconclusive.
# Molecular target: Peroxisome proliferator-activated receptor alpha (Homo sapiens) (UniProt Q07869)
# Test: qHTS assay for small molecule agonists of the peroxisome proliferator-activated receptor alpha (PPARalpha) signaling pathway (AID 651778)
# Details: PathHunter PPARalpha complementation, chemiluminescence, 6 h; hits give high values
# In short: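 Chemiluminescence from complemented enzyme reported PPARalpha activation in cells after 6 hr of compound treatment at 37 C. The detection reagent was incubated for 60 min at room temperature, and compounds were scored as agonists.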
# Chain of Peroxisome proliferator-activated receptor alpha (Homo sapiens) (Q07869 whole entry, looked up): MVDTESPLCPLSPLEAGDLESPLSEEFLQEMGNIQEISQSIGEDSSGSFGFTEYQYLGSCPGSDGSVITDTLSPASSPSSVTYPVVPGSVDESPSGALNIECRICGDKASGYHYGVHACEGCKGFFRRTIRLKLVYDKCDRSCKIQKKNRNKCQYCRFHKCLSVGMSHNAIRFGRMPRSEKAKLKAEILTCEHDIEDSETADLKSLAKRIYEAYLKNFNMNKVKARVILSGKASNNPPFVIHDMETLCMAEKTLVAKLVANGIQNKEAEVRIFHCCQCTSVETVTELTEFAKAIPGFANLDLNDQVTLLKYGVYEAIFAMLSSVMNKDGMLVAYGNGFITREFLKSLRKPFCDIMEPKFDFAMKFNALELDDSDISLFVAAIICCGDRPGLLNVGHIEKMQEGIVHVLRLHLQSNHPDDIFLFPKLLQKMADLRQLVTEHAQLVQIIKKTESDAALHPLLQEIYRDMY
row,SMILES,max response
1,CC(C)OC(=O)c1cc(C(=O)OC(C)C)cc([N+](=O)[O-])c1,0.0203%
2,CN(C)c1ccc(C(=C2C=CC(=[N+](C)C)C=C2)c2ccccc2)cc1,-10.3%
3,CN1CCC[C@H]1c1cccnc1,-3.15% and -0.899%

# Molecular target: Arylsulfatase A (Homo sapiens) (UniProt P15289)
# Test: qHTS screen for enhancers of Arylsulfatase A (ASA1): LOPAC Validation Assay (AID 720538)
# Details: ASA enzyme activity, LOPAC qHTS enhancer assay; series mostly up to 57.5 µM
# In short: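 SV40-transformed skin fibroblasts from an MLD patient (ASA-I179S) were treated with compounds for 48h at 37 degree C, then lysed with 0.5mM pNCS final substrate for 14h at room temperature; NaOH stop, fluorescence read (Ex=525 nm; Em=598 nm).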
# Chain of Arylsulfatase A (Homo sapiens) (P15289 whole entry, looked up): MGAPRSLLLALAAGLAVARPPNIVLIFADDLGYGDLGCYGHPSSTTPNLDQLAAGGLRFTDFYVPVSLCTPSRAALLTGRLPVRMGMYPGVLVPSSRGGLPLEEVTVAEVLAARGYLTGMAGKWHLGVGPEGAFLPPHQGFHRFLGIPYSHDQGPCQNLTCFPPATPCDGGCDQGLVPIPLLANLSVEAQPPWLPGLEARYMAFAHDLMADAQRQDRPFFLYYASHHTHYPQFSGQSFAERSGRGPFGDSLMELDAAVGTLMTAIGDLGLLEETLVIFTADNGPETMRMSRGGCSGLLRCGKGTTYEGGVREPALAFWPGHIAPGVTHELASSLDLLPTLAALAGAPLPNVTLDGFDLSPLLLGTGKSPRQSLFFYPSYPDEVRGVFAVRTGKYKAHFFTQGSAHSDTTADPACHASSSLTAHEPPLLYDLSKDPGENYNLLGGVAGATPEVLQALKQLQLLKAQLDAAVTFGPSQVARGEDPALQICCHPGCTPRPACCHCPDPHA
row,SMILES,Potency
1,CN(C)c1ccc(/C=C2\C(=O)Nc3ccccc32)cc1,inactive
2,CSc1ccccc1N1CCN(CCCCCC(=O)NC2CCCc3ccccc32)CC1 (configuration not stated),inactive
3,CC(=O)N[C@H](C(=O)O)C(C)(C)SN=O,inactive
4,O=C1O/C(=C/Br)CCC1c1cccc2ccccc12 (configuration not stated),inactive
5,CCC1C(=O)OCC1Cc1cncn1C (configuration not stated),inactive
6,CCN(CC)c1ncnc2c1ncn2[C@@H]1O[C@H](COP(=O)(O)OP(=O)(O)C(Br)(Br)P(=O)(O)O)[C@@H](O)[C@H]1O,inactive
7,CC12C(=O)OC(=O)C1(C)C1CCC2O1 (configuration not stated),inactive
8,CO/S(=N\S(=O)(=O)c1ccc(Cl)cc1)c1ccc([N+](=O)[O-])cc1 (configuration not stated),inactive
9,S=C(S)OC1CC2CC1C1CCCC21 (configuration not stated),inactive
10,COc1cc2nc(N3CCN(C(=O)OCc4ccccc4)C(C(=O)NC(C)(C)C)C3)nc(N)c2cc1OC (configuration not stated),inactive
11,CN1CCc2cccc3c2C1Cc1ccc(O)c(O)c1-3 (configuration not stated),inactive
12,Cc1nc2sccn2c(=O)c1CCN1CCC(=C(c2ccccc2)c2ccc(F)cc2)CC1,inactive
13,O=C(O)[C@@H]1C[C@@H](C(=O)O)N1,inactive
14,Brc1c(Br)c(Br)c2n[nH]nc2c1Br,inactive
15,CC[C@@H](C)[C@H]1O[C@]2(CC[C@H]1C)C[C@@H]1C[C@@H](CC=C(C)[C@@H](O[C@H]3C[C@H](OC)[C@@H](O[C@H]4C[C@H](OC)[C@@H](O)[C@H](C)O4)[C@H](C)O3)[C@@H](C)C=CC=C3CO[C@@H]4[C@H](O)C(C)=C[C@@H](C(=O)O1)[C@]34O)O2,inactive
16,C=CC(=O)c1ccc(CCCCCC)cc1,inactive
17,C#C[C@]1(O)CC[C@H]2[C@@H]3CCC4=Cc5oncc5CC4(C)[C@H]3CCC21C (some centres not stated),inactive
18,CCN1/C(=C/C(C)=O)Sc2ccc(OC)cc21,inactive
19,O=C(CCCCCN1CCN(c2ccccc2-c2ccccc2)CC1)NC1CCCc2ccccc21 (configuration not stated),inactive
20,CCCCCCCCCCCCCCCC(=O)NCC(COP(=O)([O-])OCC[N+](C)(C)C)OCC (configuration not stated),inactive
21,O=C(O)c1cc(=O)c2ccccc2[nH]1,inactive
22,C[N+]1(C)CCC(OC(=O)C(c2ccccc2)c2ccccc2)CC1,inactive
23,O=c1[nH]c2cc(Cl)c(Cl)cc2[nH]c1=O,inactive
24,COc1cccc(OC)c1OCCNCC1COc2ccccc2O1 (configuration not stated),inactive
25,OCC1O[C@H](O)C(Cl)C(O)C1O (some centres not stated),inactive
26,C[N+](C)(C)CCOP(=O)(O)OP(=O)([O-])OC[C@H]1O[C@@H](n2ccc(N)nc2=O)[C@H](O)[C@@H]1O,inactive
27,Cn1ncc(S(=O)(=O)Cc2ccccc2)c(Br)c1=O,inactive
28,CN1CCc2ccccc2Cc2[nH]c3ccccc3c2CC1,inactive
29,CCCCCC(O)c1cccc(OCc2ccc3ccccc3n2)c1 (configuration not stated),inactive
